HUVEC tox TNFa = cytotoxicity in TNFa-stimulated HUVEC, primary screen, cytotoxicity control for VCAM1 expression modulator project, imaging, Hoechst nuclei count | AID 848, 2007 | HUVEC TNFalpha-stimulated, Hoechst cell count | cell count reduction, % at 2 µM | 0.17% of 93,000 active;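 active = cell count reduction exceeding the screen mean by over 5 SD, scaled to untreated wells per plate, cut at about 78% in these data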;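 also: cells counted after 24 h of TNF alpha exposure following the 1 h pretreatment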
NFkB transloc pot = enhancers of NFkB p65 translocation in HUVEC – imaging, IL-1B stimulus, high-content imaging, primary screen. AID 819, 2007. activation, % at 2 µM. 0.3% of 94,000 active. HUVEC IL-1B NFkB p65 nuclear translocation imaging;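 active = activation above 40%, about the mean plus 3 SD, also judged a hit on visual image review; inconclusive = activation above 40% but not a hit on visual review; inactive = activation not above 40% and no visual hit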;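 also: percent activation is computed from the nuclear over cytoplasmic p65 intensity ratio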
NFkB transloc inh = inhibitors of IL-1B driven NFkB p65 nuclear import, primary screen, imaging, HUVEC, IL-1B stimulus, high-content imaging | HUVEC IL-1B NFkB p65 nuclear translocation imaging | inhibition, % at 2 µM | 0.43% of 94,000 active | AID 796, 2007;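 active = inhibition above about 30% together with a positive call from visual inspection of the well image, limit read from the data; inconclusive = inhibition above a set limit but visual check negative; inactive = inhibition not above a set limit, visual check negative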;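 also: nuclear over cytoplasmic p65 intensity ratio measured by imaging; 0% = IL-1B stimulated DMSO wells and 100% = unstimulated DMSO wells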
E-sel TNF inh = E-selectin induction blockers in HUVEC – imaging, immunofluorescence, high content, primary screen. HUVEC TNFa-induced E-selectin immunofluorescence. inhibition, % at 2 µM. 0.71% of 120,000 active;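 active = inhibition above the batch mean plus 3 SD, and confirmed as a hit on visual image review, cut at about 43% in these data; inconclusive = passes the inhibition cutoff but fails visual image review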;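 also: 0% = TNF-stimulated DMSO wells and 100% = unstimulated control wells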
IL1B cytotox = cytotoxicity in IL-1B stimulated HUVEC, primary screen, cytotoxicity control for IL-1B NFkB translocation project, imaging, Hoechst nuclear count, IL-1B stimulus; HUVEC cell count loss; cell count reduction, % at 2 µM; 0.41% of 94,000 active; AID 845, 2007;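 active = cell count reduction more than 3 SD above the screen-wide mean, cut at about 70% in these data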;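 also: normalized per plate to untreated control cells as the no-loss baseline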
VCAM1 TNFa inh = inhibitors of TNFa-induced VCAM1 expression, primary screen, imaging, HUVEC, TNFa stimulus, immunofluorescence | HUVEC TNFa-induced VCAM-1 immunofluorescence, high-content imaging | inhibition, % at 2 µM | 0.48% of 95,000 active | AID 802, 2007;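 active = inhibition above the batch mean plus 3 SD, with images confirmed as a hit by eye, cut at about 37% in these data; inconclusive = inhibition above that limit but hit not confirmed in images; inactive = inhibition not above that limit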;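 also: 0% = TNF-stimulated DMSO wells and 100% = unstimulated control wells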
Numbers without * were called inactive; ? = inconclusive; . = not tested or not shown. A selection: hits, their analogues and other compounds. The true share with any hit is near 1.6%.

SMILES	HUVEC tox TNFa	NFkB transloc pot	NFkB transloc inh	E-sel TNF inh	IL1B cytotox	VCAM1 TNFa inh
CCNC(=S)N1CCN(c2ccc([N+](=O)[O-])cc2)CC1	-6	-4	4	-39	39	1
CCC(=O)N1c2ccc(S(=O)(=O)CCC(=O)NC3CCCC3)cc2CC1C (centres undefined)	-31	-8	8	-6	-36	0
O=C/C(=C\Nc1ccc(Cl)cn1)c1nc2cc(Cl)ccc2o1	-10	50*	-50	.	-8	7
CCCNC(=O)N1CCN(c2ncccn2)CC1	-8	56*	-56	-34	6	1
Cc1cc(C)n(-c2nc3ccccc3nc2N2CCOCC2)n1	.	.	.	0	.	.
Cc1ccc(N2C(=O)C3C(C2=O)C2C=CC3C23CC3)c([N+](=O)[O-])c1 (centres undefined)	.	.	.	-29	.	.
COc1ccc(S(=O)(=O)Cc2ccc(C(=O)N3CCOCC3)o2)cc1	.	.	.	95*	.	.
Cc1ccc(NC(=O)N(CCCN2CCOCC2)Cc2cccnc2)cc1C	-28	-9	9	27	14	8
Cc1nc([N+](=O)[O-])c(Br)n1CC(=O)c1ccc(Br)cc1	-18	.	.	24	.	40*
CC(C)CC(=O)NC1(C(F)(F)F)C(=O)N(Cc2ccccc2)C2=C1C(=O)CC(C)(C)C2 (centres undefined)	-20	-33	33*	-1	-38	0
S=C1NCCOCCOCCOCCNC(=S)N2CCOCCOCCN1CCOCCOCC2	.	.	.	-15	.	.
Cc1ccc(NC(=O)Nc2ccc(F)cc2)cc1Cl	.	.	.	12	.	.
CCCCCCCCCCn1c2c(c(=N)c3c1CCC3)CCC2	14	-11	11	.	-5	87*
COC(=O)NNC(=O)c1ccc(C)c(Br)c1	.	.	.	15	.	.
Cc1nn2cnc3sc4c(c3c2nc1=O)CCCC4	6	0	0	-56	-52	17
COCCCNC(=O)COc1ccc(S(=O)(=O)NCc2ccccc2)cc1Cl	.	.	.	92*	.	.
O=C(CCN1C(=O)c2cccc3cccc(c23)C1=O)NCc1ccco1	.	.	.	-26	.	.
O=C(Nc1nnc(Cc2ccccc2)s1)c1ccco1	6	13	-13	-7	1	13
O=[N+]([O-])c1cc2c(cc1/C=N/Nc1nc(Nc3ccccc3)nc(N3CCCCC3)n1)OCO2	-6	-4	4	57*	5	-4
O=C1CC(C(=O)N2CCN(c3ccc(F)cc3)CC2)CN1CCc1ccccc1 (centres undefined)	-11	37	-37	0	5	-15
CC(C)n1c(SCC(=O)N2c3ccccc3Sc3ccccc32)nc2c1c(=O)n(C)c(=O)n2C	-13	-1	1	.	15	-17
CCOc1cc(C(=O)NCCCn2ccnc2)cc(OCC)c1OCC	.	.	.	88*	.	.
c1ccc(-n2nnnc2OCCOc2nnnn2-c2ccccc2)cc1	-31	-24	24	-5	94*	15
Cc1cccc(Sc2nc(-c3ccccc3)ncc2C(=O)O)c1	.	.	.	-13	.	.
CCCCN(CCCC)S(=O)(=O)c1ccc(NC(=O)c2cccs2)cc1	2	-18	18	85*	-7	2
SMILES	HUVEC tox TNFa	NFkB transloc pot	NFkB transloc inh	E-sel TNF inh	IL1B cytotox	VCAM1 TNFa inh
CCOC(=O)C1=C(c2ccccc2)O/C(=C(/C#N)C(F)(F)F)S1	26	-56	56*	-3	-37	56*
N#CCc1nc2c3c4c(sc3ncn2n1)CCCC4	27	2	-2	0	-20	60*
CN(C)N1C(N)=C(C#N)C(c2cccs2)C2=C1CC(C)(C)CC2=O (centres undefined)	.	.	.	-7	.	.
Cc1ccc2oc(=O)n(CCCOc3ccccc3)c2c1	16	-1	1	68*	-22	-11
COc1ccccc1N1CCN(S(=O)(=O)c2ccc(Br)s2)CC1	-13	-8	8	-3	-8	10
Cc1ccc(SCCC(=O)Nc2ccccc2C(=O)NC(C)C)cc1	.	.	.	67*	.	.
O=C(Oc1nsnc1N1CCOCC1)N1CCCCC1	-9	13	-13	29	-83	5
COc1ccc(NC(=O)C2CCCN2S(=O)(=O)c2cccc3cccnc23)c(OC)c1 (centres undefined)	20	75*	-75	.	-11	2
Cn1nnnc1SCC(=O)Nc1cccc([N+](=O)[O-])c1	.	.	.	76*	.	.
Cn1ccnc1SCC(=O)Nc1cccc([N+](=O)[O-])c1	.	.	.	-17	.	.
O=C(NCc1ccco1)C1CCN(C(=O)c2cc3sccc3n2Cc2ccc(F)cc2)CC1	-13	-3	3	-22	89*	16
O=C(Nc1cccnc1)c1ccc(S(=O)(=O)N2CCCCCC2)cc1	-26	12	-12	24	-4	22
CCc1cccc(CC)c1NC(=O)C1SC(=Nc2ccccc2C)C(c2nc3ccccc3s2)=C1N (centres undefined)	-3	13	-13	-1	-4	59*
Cc1cc(C)cc(-n2c(SCC(=O)Nc3cccc(S(=O)(=O)NC4=NCCCCC4)c3)nc3ccccc3c2=O)c1	.	.	.	-10	.	.
Cc1ccn(CCSCC(=O)O)n1	-11	4	-4	7	86*	-8
COc1ccc(NC(=O)N2CCn3c2nc2ccccc23)cc1	6	-19	19	-4	2	58*
CSc1ccc(-c2nnn(Cc3ccccn3)n2)cc1	8	11	-11	13	-15	12
COc1ccc(-c2c(C)nc(N)nc2-c2ccc(OCc3ccc(C)cc3)cc2O)cc1OC	.	.	.	-20	.	.
CCOc1cccc(C(=O)NC(=S)Nc2ccc(N3CCCC3)cc2)c1	-16	-2	2	53*	11	-2
Cc1ccc(S(=O)(=O)c2c(C)cc(C)nc2Cl)c(C)c1	-7	2	-2	2	-6	0
S=C(Nc1ccc(Cl)cc1)NC1CC2CCCC(C1)N2C1CC1 (centres undefined)	14	28	-28	-19	-26	1
Cc1cc(=O)oc(C)c1C(=O)NCCC1=CCCCC1	-21	19	-19	5	-2	14
O=C(c1ccc(F)cc1)c1c[nH]c(C(=O)NCCCN2CCOCC2)c1	-12	24	-24	.	0	-12
COc1ccc(-c2nn(-c3ccccc3)cc2/C=C(/C#N)C(N)=O)cc1[N+](=O)[O-]	.	.	.	3	.	.
Cc1cccc(-n2cc(-c3ccccc3)c3c(N4CCOCC4)ncnc32)c1	.	.	.	1	.	.
CCOC(=O)Cc1csc(NC(=O)c2cccs2)n1	.	.	.	-40	.	.
CCN(CC)S(=O)(=O)c1cccc(C(=O)N[C@H](C(=O)OCC(N)=O)C(C)C)c1	36	-34	34*	12	26	12
CCCc1cc(NC(=O)CCl)n(-c2ccccc2)n1	.	.	.	14	.	.

Screens as filed in PubChem BioAssay.
